Laboratory results from PubChem BioAssay (EPA / NIEHS).
Results filed as inconclusive are left out. Active and inactive are the calls of the source. Rule for the calls, unless noted: active = hit-call score of the fitted dose curve at least 0.9, where 1 is the maximum; inconclusive = response in the unintended direction; inactive = score below 0.9.

Assays:
[1] = molecular target: Cellular tumor antigen p53 (Homo sapiens) (UniProt P04637); experiment: TOX21_p53_BLA_p2_ratio: Tox21 HCT-116 p53 Agonism Beta-lactamase Assay, Ratio, Phase 2 (AID 2283592)
Sequence of Cellular tumor antigen p53 (Homo sapiens) (P04637 whole entry, looked up): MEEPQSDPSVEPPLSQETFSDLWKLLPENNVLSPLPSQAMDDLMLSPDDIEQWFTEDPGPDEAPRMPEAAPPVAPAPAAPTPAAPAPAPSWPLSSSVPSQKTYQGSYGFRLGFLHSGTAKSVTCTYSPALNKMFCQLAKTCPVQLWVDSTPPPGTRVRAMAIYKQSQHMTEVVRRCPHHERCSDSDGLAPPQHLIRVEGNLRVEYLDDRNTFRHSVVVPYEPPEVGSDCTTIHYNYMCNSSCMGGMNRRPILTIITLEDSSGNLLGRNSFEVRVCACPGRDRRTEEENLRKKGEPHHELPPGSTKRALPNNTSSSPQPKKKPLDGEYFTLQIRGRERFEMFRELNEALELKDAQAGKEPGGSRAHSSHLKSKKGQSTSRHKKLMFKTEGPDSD
In short: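 Cleaved-to-uncleaved substrate ratio (460 vs 530 nm) measured in HCT116 cells with an inducible beta-lactamase reporter linked to p53 activity. Compounds incubated 16 h at 37C before 2 h room-temperature CCF4-AM loading.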

[2] = TOX21_p53_BLA_p3_viability: Viability Assessment in the Tox21 HCT-116 p53 Agonism Beta-lactamase Assay, Phase 3 (AID 2283593);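 note: cells exposed to compound for 16 h before reading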
In short: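 HCT-116 cells (4000/well) rested 5 h at 37C, then got DMSO compounds by pin tool (217-fold dilution) for 16 h at 37C, 5% CO2. After the bla read, CellTiter-Glo was added and luminescence read at 30 min, room temperature.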

[3] = molecular target: Cellular tumor antigen p53 (Homo sapiens) (UniProt P04637); experiment: TOX21_p53_BLA_p3_ratio: Tox21 HCT-116 p53 Agonism Beta-lactamase Assay, Ratio, Phase 3 (AID 2283596)
In short: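 Cells were seeded at 4000/well, rested 5 h at 37C, then dosed with DMSO compound solutions (217-fold dilution) for 16 h. CCF4-AM substrate was loaded for 2 h at room temperature, and the 460/530 nm emission ratio was fitted for gain of signal versus DMSO.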

[4] = molecular target: Cellular tumor antigen p53 (Homo sapiens) (UniProt P04637); experiment: TOX21_p53_BLA_p5_ratio: Tox21 HCT-116 p53 Agonism Beta-lactamase Assay, Ratio, Phase 5 (AID 2283599)
In short: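 HCT-116 cells carrying a p53-inducible beta-lactamase reporter were seeded at 4000 cells/well and dosed after 5 h with compound in DMSO (217-fold dilution). After 16 h at 37C, CCF4-AM substrate was added for 2 h, and the 460/530 nm emission ratio was scored as gain-of-signal versus DMSO.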

[5] = molecular target: Cellular tumor antigen p53 (Homo sapiens) (UniProt P04637); experiment: TOX21_p53_BLA_p4_ratio: Tox21 HCT-116 p53 Agonism Beta-lactamase Assay, Ratio, Phase 4 (AID 2283601)
In short: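 HCT116 cells carrying an inducible beta-lactamase reporter were plated at 4000 cells/well, rested 5 h, then exposed to compounds in DMSO (217-fold dilution) for 16 h at 37C. CCF4-AM substrate was loaded 2 h at room temperature; 460/530 nm emission ratio scored gain-of-signal versus DMSO.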

[6] = TOX21_p53_BLA_p5_viability: Viability Assessment in the Tox21 HCT-116 p53 Agonism Beta-lactamase Assay, Phase 5 (AID 2283600)
In short: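 Viability is taken from cellular ATP content, measured by luciferase luminescence in the same wells after the beta-lactamase ratio read. Cells are seeded at 4000 per well and exposed to DMSO-dissolved compounds, diluted 217-fold, for 16 h.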

[7] = TOX21_TR_RXR_BLA_Agonist_Followup_viability: Viability Assessment in the Tox21 Thyroid Hormone Receptor beta Retinoid X Receptor alpha (RXRa) Agonism Beta-lactamase (BLA) Follow-Up Assay (AID 2283970)
In short: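 Luminescent ATP read (CellTiter-Glo) after 16h exposure of RXRa-UAS-bla HEK293T cells at 37C/5% CO2. Activity normalized to DMSO; signal loss scored as reduced viability.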

[8] = TOX21_p53_BLA_p4_viability: Viability Assessment in the Tox21 HCT-116 p53 Agonism Beta-lactamase Assay, Phase 4 (AID 2283597);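 note: hits lower the luminescence signal meaning cytotoxicity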
In short: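 Viability is taken as cellular ATP: after 16 h compound exposure of HCT116 cells and a 2 h room-temperature CCF4-AM substrate step, CellTiter-Glo reagent is added and luminescence is measured 30 min later.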

[9] = molecular target: Thyroid hormone receptor alpha (Rattus norvegicus) + Thyroid hormone receptor beta (Rattus norvegicus) (UniProt P18113+P63059); experiment: TOX21_TR_LUC_GH3_Agonist_Followup: Tox21 GH3 Thyroid Hormone Receptor Agonism Luciferase Follow-Up Assay (AID 2283939)
Sequence of Thyroid hormone receptor alpha (Rattus norvegicus) + Thyroid hormone receptor beta (Rattus norvegicus) (P63059 whole entry, looked up): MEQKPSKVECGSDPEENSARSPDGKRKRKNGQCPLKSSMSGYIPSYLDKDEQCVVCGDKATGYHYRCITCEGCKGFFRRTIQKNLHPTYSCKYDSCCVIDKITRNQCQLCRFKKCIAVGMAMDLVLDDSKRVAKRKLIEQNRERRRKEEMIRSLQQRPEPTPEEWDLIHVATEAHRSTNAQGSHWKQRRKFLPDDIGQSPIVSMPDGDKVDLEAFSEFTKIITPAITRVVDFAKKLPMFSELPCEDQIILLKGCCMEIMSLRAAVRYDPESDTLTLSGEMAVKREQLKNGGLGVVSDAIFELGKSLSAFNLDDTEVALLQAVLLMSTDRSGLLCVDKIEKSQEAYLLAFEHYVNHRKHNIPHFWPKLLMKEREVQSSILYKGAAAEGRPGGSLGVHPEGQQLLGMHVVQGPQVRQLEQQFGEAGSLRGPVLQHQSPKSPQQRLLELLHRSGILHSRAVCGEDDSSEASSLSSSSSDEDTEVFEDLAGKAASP
Sequence of Thyroid hormone receptor alpha (Rattus norvegicus) + Thyroid hormone receptor beta (Rattus norvegicus) (P18113 whole entry, looked up): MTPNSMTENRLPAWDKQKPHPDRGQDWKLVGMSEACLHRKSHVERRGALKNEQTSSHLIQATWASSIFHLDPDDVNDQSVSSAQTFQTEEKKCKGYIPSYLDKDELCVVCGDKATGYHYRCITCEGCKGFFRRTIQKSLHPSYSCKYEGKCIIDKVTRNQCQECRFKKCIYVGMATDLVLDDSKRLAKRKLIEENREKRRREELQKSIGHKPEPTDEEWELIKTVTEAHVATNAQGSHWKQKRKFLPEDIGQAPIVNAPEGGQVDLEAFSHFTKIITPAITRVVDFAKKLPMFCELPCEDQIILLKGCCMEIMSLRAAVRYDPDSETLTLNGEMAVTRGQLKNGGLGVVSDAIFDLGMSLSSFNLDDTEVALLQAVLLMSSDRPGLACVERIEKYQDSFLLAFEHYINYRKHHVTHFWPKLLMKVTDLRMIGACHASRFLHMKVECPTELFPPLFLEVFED
In short: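 Agonist-mode confirmatory run: 15 concentrations (5 nM to 92 uM final) on GH3 rat pituitary cells, 24 h at 37C/5% CO2, T3 as positive control. Luminescence read with ONE-Glo after 30 min.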

[10] = molecular target: THRA (gene 7067) (UniProt P10827); experiment: TOX21_TRA_COA_Agonist_Followup_ratio: Tox21 Thyroid Hormone Receptor alpha Agonism through Coactivator Recruitment Follow-Up Assay, Ratio (AID 2283948; active = hit-call score of the fitted dose curve at least 0.9, where 1 is the maximum; inactive = score below 0.9)
Sequence of THRA (gene 7067) (P10827 whole entry, looked up, the tested form may be a part): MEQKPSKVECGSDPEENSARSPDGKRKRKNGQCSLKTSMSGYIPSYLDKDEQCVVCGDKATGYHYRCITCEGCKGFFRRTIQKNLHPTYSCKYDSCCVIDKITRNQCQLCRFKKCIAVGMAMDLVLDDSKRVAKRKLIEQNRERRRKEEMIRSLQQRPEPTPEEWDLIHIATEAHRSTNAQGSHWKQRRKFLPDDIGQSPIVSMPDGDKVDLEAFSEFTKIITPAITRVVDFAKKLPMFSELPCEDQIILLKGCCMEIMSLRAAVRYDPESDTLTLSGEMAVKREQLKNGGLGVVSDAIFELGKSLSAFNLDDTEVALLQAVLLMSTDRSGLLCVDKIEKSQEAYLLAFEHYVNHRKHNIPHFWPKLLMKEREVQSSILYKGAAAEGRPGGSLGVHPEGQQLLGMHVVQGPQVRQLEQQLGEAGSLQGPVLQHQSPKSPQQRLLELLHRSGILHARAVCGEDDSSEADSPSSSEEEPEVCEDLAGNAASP
In short: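 First, compound was incubated with 2.5 nM GST-TRα LBD in 0.10% BSA. Next, 200 nM fluorescein-SRC-2 and 2 nM Tb-anti-GST antibody were added. Finally, the 520:495 nm ratio was normalized to DMSO and T3 controls.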

[11] = molecular target: THRB (gene 7068) (UniProt P10828); experiment: TOX21_TRB_BLA_Agonist_Followup_ratio: Tox21 Thyroid Hormone Receptor beta Agonism Beta-lactamase (BLA) Follow-Up Assay, Ratio (AID 2283954)
Sequence of THRB (gene 7068) (P10828 whole entry, looked up, the tested form may be a part): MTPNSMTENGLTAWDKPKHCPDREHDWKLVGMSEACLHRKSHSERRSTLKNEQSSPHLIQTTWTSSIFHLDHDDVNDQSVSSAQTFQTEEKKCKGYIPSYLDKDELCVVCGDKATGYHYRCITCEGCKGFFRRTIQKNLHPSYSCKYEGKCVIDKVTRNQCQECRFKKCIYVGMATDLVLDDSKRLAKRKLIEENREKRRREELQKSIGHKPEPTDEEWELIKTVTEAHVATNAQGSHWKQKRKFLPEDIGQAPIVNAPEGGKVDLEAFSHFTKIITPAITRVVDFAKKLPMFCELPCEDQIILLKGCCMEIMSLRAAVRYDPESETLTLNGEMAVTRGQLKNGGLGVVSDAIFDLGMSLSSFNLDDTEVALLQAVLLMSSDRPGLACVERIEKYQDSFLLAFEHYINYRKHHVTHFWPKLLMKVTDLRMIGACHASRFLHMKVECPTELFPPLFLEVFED
In short: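 Agonist mode: compounds (11-point, triplicate) incubated 18 h with HEK293T cells carrying GAL4-DBD/human TRβ-LBD and UAS-β-lactamase. Blue/green (460/530 nm) FRET ratio read after 2 h CCF4-AM loading; CellTiter-Glo viability run in the same plates.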

[12] = molecular target: THRB (gene 7068) (UniProt P10828); experiment: TOX21_TRB_COA_Agonist_Followup_ratio: Tox21 Thyroid Hormone Receptor beta Agonism through Coactivator Recruitment Follow-Up Assay, Ratio (AID 2283963; active = hit-call score of the fitted dose curve at least 0.9, where 1 is the maximum; inactive = score below 0.9)
In short: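 Signal is the 520/495 nm emission ratio (excitation 340 nm), scaled between DMSO-only wells as 0% and T3 wells as 100%. It reflects fluorescein-labeled SRC-2 peptide recruitment to GST-TRβ ligand-binding domain detected via terbium anti-GST antibody.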

[13] = molecular target: Retinoic acid receptor RXR-alpha (Homo sapiens) (UniProt P19793); experiment: TOX21_TR_RXR_BLA_Agonist_Followup_ratio: Tox21 Thyroid Hormone Receptor beta Retinoid X Receptor alpha (RXRa) Agonism Beta-lactamase (BLA) Follow-Up Assay, Ratio (AID 2283968)
Sequence of Retinoic acid receptor RXR-alpha (Homo sapiens) (P19793 whole entry, looked up): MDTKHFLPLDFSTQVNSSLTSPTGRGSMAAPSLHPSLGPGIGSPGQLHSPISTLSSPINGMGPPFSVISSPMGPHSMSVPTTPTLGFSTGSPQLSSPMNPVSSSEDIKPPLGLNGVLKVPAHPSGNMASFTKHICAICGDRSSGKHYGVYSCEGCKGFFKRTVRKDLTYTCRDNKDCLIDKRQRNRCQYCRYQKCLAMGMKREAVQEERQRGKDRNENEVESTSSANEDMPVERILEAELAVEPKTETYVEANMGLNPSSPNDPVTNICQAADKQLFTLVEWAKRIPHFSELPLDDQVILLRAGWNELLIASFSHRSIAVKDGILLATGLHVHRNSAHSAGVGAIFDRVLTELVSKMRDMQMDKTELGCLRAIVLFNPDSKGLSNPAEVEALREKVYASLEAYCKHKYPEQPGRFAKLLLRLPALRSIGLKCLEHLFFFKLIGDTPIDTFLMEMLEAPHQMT
In short: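 Agonism is scored as an increase in the 460:530 nm beta-lactamase substrate ratio over DMSO in RXRa-UAS-bla HEK293T cells exposed for 16 h to 11 compound concentrations.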

[14] = ACEA_ER_AUC_viability: ACEA Biosciences xCELLigence Real-Time Cell Analysis on Estrogen Receptor Agonism for Viability (AID 2283782);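 note: hit means loss of impedance signal meaning reduced cell growth or viability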
In short: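 Continuous-exposure impedance cell analysis uses T-47D cells in charcoal-stripped serum, eight 1:4 dilutions topping at 100 uM final, biological duplicate. Area under the growth curve at 80 h is fitted against DMSO baseline.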

Measured: outcome

C=C1CC[C@@H]2[C@](C)(CO)[C@H](O)CC[C@@]2(C)[C@@H]1C/C=C1/C(=O)OC[C@H]1O
inactive: [1] | [2] | [3] | [4] | [5]

O=C(O)/C=C/c1ccc(Cn2ccnc2)cc1
inactive: [1] | [2] | [3] | [4] | [6] | [5]

c1ccc(CSCc2ccccc2)cc1
inactive: [1] | [2] | [3] | [4] | [6] | [5]

CC(=O)CC(=O)c1ccccc1
inactive: [1] | [2] | [3] | [4] | [6] | [5]

O=Cc1c(Cl)cccc1Cl
inactive: [1] | [2] | [3] | [4] | [6] | [5]

Cn1nnc2c(C(N)=O)ncn2c1=O
inactive: [1] | [2] | [3] | [4] | [6] | [5]

CCC(CO)(CO)COCC(CC)(CO)CO
inactive: [1] | [2] | [3] | [4] | [6] | [5]

CCCCOC(=O)/C=C\C(=O)OCCCC
inactive: [1] | [2] | [3] | [4] | [6] | [5]

c1csc(SSc2cccs2)c1
inactive: [1] | [2] | [3] | [4] | [5]

CC1=C(/C=C/C(C)=C\C=C\C(C)=C\C(=O)O)C(C)(C)CCC1
inactive: [1] | [2] | [3] | [4] | [5] | [7]

Nc1nnc(-c2cccc(Cl)c2Cl)c(N)n1
inactive: [1] | [2] | [3] | [5]

COC(=O)CCC[N+](C)(C)C
inactive: [1] | [2] | [3] | [6]

NC(N)=NCC1COC2(CCCCC2)O1 (stereo not drawn)
inactive: [1] | [2] | [3] | [6] | [5]

CCS(=O)(=O)CCn1c([N+](=O)[O-])cnc1C
inactive: [1] | [2] | [3] | [5]

Cc1cc(O)c2ccccc2c1O
inactive: [1] | [2] | [3] | [4] | [5]

Cc1ccc(O)c([N+](=O)[O-])c1
inactive: [1] | [2] | [8]

CC(C)NCC(O)COc1cccc2[nH]ccc12 (stereo not drawn)
inactive: [1] | [2] | [3] | [4] | [5]

COc1c(N2CCNC(C)C2)c(F)cc2c(=O)c(C(=O)O)cn(C3CC3)c12 (stereo not drawn)
inactive: [1] | [2] | [3] | [6] | [5]

O=c1[nH]c(=O)n([C@H]2C[C@H](O)[C@@H](CO)O2)cc1/C=C/Br
inactive: [1] | [2] | [3] | [6] | [5]

N#CC1(O)CCCCC1
inactive: [1] | [2] | [3] | [5]

CCCCC(C)(O)C/C=C/[C@H]1[C@H](O)CC(=O)[C@@H]1CCCCCCC(=O)OC (stereo partly drawn)
inactive: [1] | [2] | [3] | [4] | [5]

COC(c1ccccc1)(c1ccccc1)[C@H](Oc1nc(C)cc(C)n1)C(=O)O
inactive: [1] | [2] | [3] | [6] | [5]

CC[C@@H](C)[C@H](N)C(=O)O
inactive: [1] | [2] | [3] | [5]

Nc1ncnc2c1ncn2[C@@H]1O[C@H](CO)[C@@H](O)[C@H]1O
inactive: [1] | [2] | [3] | [6] | [5]

CCC(C)c1cc(C(C)(C)C)c(O)c(C(C)(C)C)c1 (stereo not drawn)
not listed: [5] | [6] | [8] | [14]
inactive: all other assays above

NCC[C@H](O)C(=O)N[C@@H]1C[C@H](N)[C@@H](O[C@H]2O[C@H](CN)[C@@H](O)[C@H](O)[C@H]2O)[C@H](O)[C@H]1O[C@H]1O[C@H](CO)[C@@H](O)[C@H](N)[C@H]1O
inactive: [1] | [2] | [3] | [6]

C[C@H](CCCC(C)(C)O)[C@H]1CC[C@H]2[C@@H]3CC=C4C[C@@H](O)CC[C@]4(C)[C@H]3CC[C@]12C
inactive: [1] | [2] | [3] | [5]

O=C(O)C1CCCN1 (stereo not drawn)
inactive: [1] | [2] | [3] | [4] | [5]

CCCCCCCCCCCCCCC(=O)NC(CO)CCCCCCCCCCCCCC (stereo not drawn)
inactive: [1] | [2] | [8] | [4]

NCCN1CCOCC1
inactive: [1] | [2] | [3] | [6] | [5] | [14]

COC(=O)CCC(=O)CN
inactive: [1] | [2] | [3] | [6]

CO/N=C(\C(=O)N[C@@H]1C(=O)N2C(C(=O)O)=C(CSc3nc(=O)c(O)nn3C)CS[C@H]12)c1csc(N)n1
inactive: [1] | [2] | [3] | [4] | [5]

CC(=O)N(CC(O)CN(C(C)=O)c1c(I)c(C(=O)NCC(O)CO)c(I)c(C(=O)NCC(O)CO)c1I)c1c(I)c(C(=O)NCC(O)CO)c(I)c(C(=O)NCC(O)CO)c1I (stereo not drawn)
inactive: [1] | [2] | [3] | [4] | [5]
